Rows were chosen to be rich in hits. Some 2.8% of all compounds tested hit in one or more screens of this group.
Peg3 promoter = inhibitors of Peg3 promoter. HeLa PEG-Prom luciferase reporter, luminescence, overnight. inhibition, % at 20 µM. 360,000 compounds, 1.7% hits;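 active means inhibition of at least 50% at 20 µM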
HIF-2a inh = inhibitors of HIF-2a. 360,000 compounds, 0.72% hits. inhibition, % at 18.8 µM. AID 624352. 786-0 RCC cells HIF-2a reporter, luciferase luminescence, overnight;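 active means inhibition of the luminescence signal of 40% or more relative to plate controls, in a single-dose primary screen at 18.75 µM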
KKLEB cytotox = CF airway cell cytotoxicity counter-screen; KKLEB CF airway cells viability, ATPlite luminescence, overnight; stronger effect = lower value; cells stimulated with P. aeruginosa culture filtrate; activity change (cytotoxicity), % at 5 µM; 360,000 compounds, 0.36% hits;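 active means corrected activity change at or below -50% at 5 µM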
B2AR ag = human beta-2 adrenergic receptor agonism by FAP; P07550; Am2.2-beta2AR cells, FAP receptor internalization, flow cytometry; response, % (concentration not given with the values); 340,000 compounds, 0.43% hits; AID 504454;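 active means response above a set limit, near 3 SD of response in nonfluorescent compounds, cut at about 42% in these data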
Target sequence (P07550 whole entry, looked up): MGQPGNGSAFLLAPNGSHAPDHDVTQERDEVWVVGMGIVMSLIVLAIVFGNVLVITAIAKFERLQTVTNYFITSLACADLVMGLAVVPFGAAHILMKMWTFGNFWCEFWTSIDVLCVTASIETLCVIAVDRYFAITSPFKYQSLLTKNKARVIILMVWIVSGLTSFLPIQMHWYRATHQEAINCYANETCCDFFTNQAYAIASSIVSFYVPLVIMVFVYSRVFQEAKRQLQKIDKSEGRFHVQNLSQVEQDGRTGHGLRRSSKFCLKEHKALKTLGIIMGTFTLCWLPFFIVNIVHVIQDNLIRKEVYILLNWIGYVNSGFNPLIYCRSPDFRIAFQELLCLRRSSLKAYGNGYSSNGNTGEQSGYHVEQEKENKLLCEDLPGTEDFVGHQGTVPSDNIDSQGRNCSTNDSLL
CF NFkB inh = blocks PAF-induced NF-kB reporter in cystic fibrosis cells; KKLEB NF-kB-GFP reporter, GFP fluorescence overnight; inhibition, % at 5 µM; 360,000 compounds, 0.86% hits; AID 588850;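 active means at least 50% inhibition at 5 µM, scaled per plate between neutral and stimulator controls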;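 further: PAF is a Pseudomonas aeruginosa culture filtrate used as stimulus; plate controls were PAF-stimulated DMSO wells for no effect and unstimulated DMSO wells for full effect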
MITF TRPM1 inh = inhibitors of MITF-driven TRPM1 promoter in melanoma cells; SK-MEL-5 TRPM1 promoter luciferase, 24 h; inhibition, % at 12.5 µM; 330,000 compounds, 0.83% hits;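 active means mean inhibition across replicates of 60% or more, whatever share of single replicates reaches that level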
* marks the source's active call; other numbers are inactive results; . = not tested or not shown; ! = not confirmed by another sample.

SMILES	Peg3 promoter	HIF-2a inh	KKLEB cytotox	B2AR ag	CF NFkB inh	MITF TRPM1 inh
C#Cc1ccc(NC(=O)C2(C)CCN2C(=O)CC(c2ccccc2)c2ccccc2)cc1 (stereo unspecified)	20	5	-6	.	7	.
O=C(c1ccc(NS(=O)(=O)c2ccccc2)cc1)N1CCCC1	18	11	-3	16	4	9
CN1CCN(CCCNC(=O)c2ccc3c(Cl)c4c(nc3c2)CCCC4)CC1	87*	-20	3	15	1	-17
Oc1c(C(c2ccccn2)N2CCCCC2)cc(Cl)c2cccnc12 (stereo unspecified)	23	13	-9	26	-9	25
COc1cc(C(=O)NC(C)C2CC3CCC2C3)cc(OC)c1OC (stereo unspecified)	-4	15	-13	7	5	2
CCc1nc2c(OCc3ccc(OC(F)F)cc3)cccn2c1N(C)C(=O)c1cccs1	18	11	-4	.	4	.
COC(=O)c1ccc2nc(-c3ccco3)c(Cc3ccc(OC)cc3C)n2c1	-29	-23	7	.	-6	.
Cc1ccc(N2CCN(S(=O)(=O)c3c(C)nc4sccn4c3=O)CC2C)cc1 (stereo unspecified)	7	-3	-9	.	8	.
O=C1OC(/C=C/c2ccccc2)=NC/1=C\c1cccnc1	18	22	-2	5	-13	-6
c1ccc(CCNCCCOc2cccc3ccccc23)cc1	50*	12	6	7	22	-2
CC(=O)c1cccc(NC(=O)CSc2ncc(C(=O)Nc3ccccc3)c(=O)n2C)c1	110*	10	-1	14	15	64*
Cc1ccc(S(=O)(=O)O/N=C2\CCCc3ccccc32)cc1	11	11	5	-6	1	10
O=C(NCc1ccccc1)C1Cc2c(-c3ccc(Cl)cc3)ccnc2O1 (stereo unspecified)	-4	16	-28	.	35	.
NC(N)=N/N=C/c1ccc(OCc2ccccc2)cc1	54*	-115	-12	25	-5	-2
O=C(c1ccccc1)c1ccc(OCC(O)CNCc2cccc(Cl)c2)cc1 (stereo unspecified)	-3	10	-8	0	8	0
O=C(Nc1cc(Cl)ccc1-n1cncn1)c1ccco1	25	19	0	2	-1	24
C=CC[C@@H](CC(=O)N(CCO)Cc1ccccc1)C(=O)N[C@H](COC(=O)[C@@H](CC=C)Cc1ccc(F)cc1)c1ccccc1	28	13	-16	2	10	-4
O=C1c2ccccc2C(=O)c2c1ncn2-c1ccccc1	-2	-19	5	-16	-25	61*
COc1c2c(c(OC)c3ccccc13)[C@]1(OC2)O[C@H](CCO)C[C@H](O)[C@H]1O	11	6	-15	.	-19	.
COc1ccc([C@@]23Oc4cc(OC)cc(OC)c4[C@]2(O)[C@H](O)[C@H](C(=O)N(C)C)[C@H]3c2ccccc2)cc1	97*	56*	2	13	60*	66*
CN[C@H]1CCc2cc(OC)c(OC)c(OC)c2-c2ccc(N(C)CC(OC)OC)c(=O)cc21	-3	16	-3	24	8	24
COC(=O)[C@H]1C[C@@]2(O)CN(S(=O)(=O)c3ccc(C)cc3)C[C@@]2(OC(=O)Nc2cccs2)C[C@H]1C(=O)OC	-3	10	4	.	11	.
CC1C(=O)N(Cc2cn(Cc3ccco3)nn2)CCS(=O)(=O)N1Cc1ccc(-c2cccc(N(C)C)c2)cc1 (stereo unspecified)	-14	-17	6	.	-6	.
C=CCNC(=O)CSc1nnc(-c2ccccc2Br)n1-c1cccc(C(F)(F)F)c1	52*	0	8	-11	5	4
O=C(Nc1ccc(Br)c(C(F)(F)F)c1)c1ccccc1	-183	-212	12	3	-7	-20
Cc1ccccc1N1C(=O)CC(Sc2nnc(-c3ccccc3)o2)C1=O (stereo unspecified)	95*	-40	3	16	39	10
CCCCNC(=O)C1(C)CCN1C(=O)CSc1ccccc1 (stereo unspecified)	4	6	4	.	-4	.
C=C(NC(=O)C(=C)NC(=O)c1csc(C2=NC3c4csc(n4)C4NC(=O)c5csc(n5)C(C(C)(O)C(C)O)NC(=O)C5CSC(=N5)/C(=C/C)NC(=O)C(C(C)O)NC(=O)c5csc(n5)C3(CC2)NC(=O)C(C)NC(=O)C(=C)NC(=O)C(=C)NC(=O)C(C(C)C)NC2C=Cc3c(C(C)O)cc(nc3C2O)C(=O)OC4C)n1)C(N)=O (stereo unspecified)	81*	64*	-16	11	-113	94*
COc1cc2c(-c3ccc(O)cc3)nc3c(c(C)nn3-c3ccccc3)c2cc1OC	77*	21	-27	14	-40	13

Compound activity deposited in PubChem BioAssay by several laboratories.
